Structures can show the parent of a compound that is named as a salt.
What was measured:
Test in all cases: phenotypically active (imaging signature differs from DMSO and reproducible) at any of 0.3-9 uM (binary (1 = active, 0 = inactive)); higher = active
Conditions in all cases: treatment time: 24 h
[1] = tested on: A549-ACTB-RAB5A
How it was run: (§1)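 Each of fifteen gene-edited A549, HepG2 and WPMY1 reporter lines, marked with BFP for segmentation and GFP and RFP/FusionRed, was treated in four wells at 0.3, 1, 3 or 9 µM for 24 h prior to live imaging. Normalisation of per-well live-cell features used solvent control wells. Deviation needed ≥3 of 4 wells beyond the 95th percentile of control Euclidean distances, and reproducibility needed a median replicate Pearson correlation above the 95th percentile of non-replicates. Both were required for phenotypic activity.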

[2] = tested on: A549-CANX-COX4
How it was run: as §1

[3] = tested on: A549-GM130-SQSTM1
How it was run: as §1

[4] = tested on: A549-TP53BP1-CLTA
How it was run: as §1

[5] = tested on: A549-TUBA1B-RELA
How it was run: as §1

[6] = tested on: HepG2-ACTB-RAB5A
How it was run: as §1

[7] = tested on: HepG2-CANX-COX4
How it was run: as §1

[8] = tested on: HepG2-GM130-SQSTM1
How it was run: as §1

[9] = tested on: HepG2-TP53BP1-CLTA
How it was run: as §1

[10] = tested on: HepG2-TUBA1B-RELA
How it was run: as §1

[11] = tested on: WPMY1-ACTB-RAB5A
How it was run: as §1

[12] = tested on: WPMY1-CANX-COX4
How it was run: as §1

[13] = tested on: WPMY1-GM130-SQSTM1
How it was run: as §1

[14] = tested on: WPMY1-TP53BP1-CLTA
How it was run: as §1

[15] = tested on: WPMY1-TUBA1B-RELA
How it was run: as §1

Measured: phenotypically active

CCC(NC(C)C)C(O)c1ccc(O)c(O)c1 (stereo not given) [isoetharine]
inactive: [1] 0 | [2] 0 | [3] 0 | [4] 0 | [5] 0 | [6] 0 | [7] 0 | [8] 0 | [9] 0 | [10] 0 | [11] 0 | [12] 0 | [13] 0 | [14] 0 | [15] 0

CC(C)(C(=O)O)c1ccc(C(O)CCCN2CCC(C(O)(c3ccccc3)c3ccccc3)CC2)cc1 (stereo not given) [fexofenadine]
inactive: [1] 0 | [2] 0 | [3] 0 | [4] 0 | [5] 0 | [6] 0 | [7] 0 | [8] 0 | [9] 0 | [10] 0 | [11] 0 | [12] 0 | [13] 0 | [14] 0 | [15] 0

CC(=O)NCCCS(=O)(=O)O [acamprosate]
inactive: [1] 0 | [2] 0 | [3] 0 | [4] 0 | [5] 0 | [6] 0 | [7] 0 | [8] 0 | [9] 0 | [10] 0 | [11] 0 | [12] 0 | [13] 0 | [14] 0 | [15] 0

C[C@H](N[C@@H](CCc1ccccc1)C(=O)O)C(=O)N1CCC[C@H]1C(=O)O [enalaprilat]
inactive: [1] 0 | [2] 0 | [3] 0 | [4] 0 | [5] 0 | [6] 0 | [7] 0 | [8] 0 | [9] 0 | [10] 0 | [11] 0 | [12] 0 | [13] 0 | [14] 0 | [15] 0

CN(C)/N=N/c1[nH]cnc1C(N)=O [dacarbazine]
inactive: [1] 0 | [2] 0 | [3] 0 | [4] 0 | [5] 0 | [6] 0 | [7] 0 | [8] 0 | [9] 0 | [10] 0 | [11] 0 | [12] 0 | [13] 0 | [14] 0 | [15] 0

O=C(O)CCNC(=O)c1ccc(/N=N/c2ccc(O)c(C(=O)O)c2)cc1 [balsalazide]
inactive: [1] 0 | [2] 0 | [3] 0 | [4] 0 | [5] 0 | [6] 0 | [7] 0 | [8] 0 | [9] 0 | [10] 0 | [11] 0 | [12] 0 | [13] 0 | [14] 0 | [15] 0

Brc1c(Br)c(Br)c2[nH]nnc2c1Br
inactive: [1] 0 | [2] 0 | [3] 0 | [4] 0 | [5] 0 | [6] 0 | [7] 0 | [8] 0 | [9] 0 | [10] 0 | [11] 0 | [12] 0 | [13] 0 | [14] 0 | [15] 0

Cc1ccc(Nc2nnc(-c3ccc([N+](=O)[O-])cc3)o2)cc1Cl
inactive: [1] 0 | [2] 0 | [3] 0 | [4] 0 | [5] 0 | [6] 0 | [7] 0 | [8] 0 | [9] 0 | [10] 0 | [11] 0 | [12] 0 | [13] 0 | [14] 0 | [15] 0

CC(C)C1=CC2=CCC3[C@](C)(CCC[C@]3(C)C(=O)O)C2CC1 (stereo not given in full) [Abietic Acid]
inactive: [1] 0 | [2] 0 | [3] 0 | [4] 0 | [5] 0 | [6] 0 | [7] 0 | [8] 0 | [9] 0 | [10] 0 | [11] 0 | [12] 0 | [13] 0 | [14] 0 | [15] 0

Clc1cccc(Nc2nnc(-c3ccccc3)c3ccccc23)c1
inactive: [1] 0 | [2] 0 | [3] 0 | [4] 0 | [5] 0 | [6] 0 | [7] 0 | [8] 0 | [9] 0 | [10] 0 | [11] 0 | [12] 0 | [13] 0 | [14] 0 | [15] 0

CN(C)CCCSc1ccccc1NC(=O)/C=C/c1ccccc1 [Cinanserin hydrochloride]
inactive: [1] 0 | [2] 0 | [3] 0 | [4] 0 | [5] 0 | [6] 0 | [7] 0 | [8] 0 | [9] 0 | [10] 0 | [11] 0 | [12] 0 | [13] 0 | [14] 0 | [15] 0

CC(C)Cn1c(=O)n(C)c(=O)c2[nH]cnc21
inactive: [1] 0 | [2] 0 | [3] 0 | [4] 0 | [5] 0 | [6] 0 | [7] 0 | [8] 0 | [9] 0 | [10] 0 | [11] 0 | [12] 0 | [13] 0 | [14] 0 | [15] 0
